Bioassay records as filed in PubChem BioAssay.
Marburg entry inh = blocks Marburg virus binding to or entry into cells; Marburg virus pseudotyped entry inhibition, cell reporter; Potency, µM (highest dose often 37.8 µM), hits mostly inhibitors; hit rate 1.8% among 300,000; AID 540276; calls by dose curve; tested in HEK293 cells
HCV inhibitor = inhibitors of hepatitis C virus infection | Huh7.5.1 HCVcc-Cre infection, luciferase reporter, 44 h | Potency, µM (titrated, usually from 41.8 µM), hits mostly inhibitors | hit rate 3.4% among 340,000 | AID 651820
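1,000 cells/well; 4 h culture; + compound; + HCVcc-Cre (~0.5 moi); 44 h; luciferase substrate, RT 15 min; read 15 sec.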
Pf growth 48h = P. falciparum growth inhibition at 48 hours (one generation) | Potency, µM (highest dose often 28.7 µM), most hits filed as inhibitors | AID 504832 | hit rate 5.9% among 310,000 | P. falciparum luciferase growth in erythrocytes, 48 h
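Compounds are pin-transferred into medium, infected erythrocytes (2% hematocrit, 0.1% parasitemia final) are added, and plates sit one parasite generation at 37 C in 5% CO2. Detection reagent is then added and luminescence measured.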
LASV entry inh = blocks Lassa virus binding to or entry into cells; Lassa virus pseudotype entry inhibition, cell reporter; Potency, µM (titrated, usually from 37.9 µM), usual class: inhibitors; hit rate 1.2% among 300,000; AID 540256; calls by dose curve; tested in HEK293 cells; also: nearly all actives have a fitted effect of over 50% in size
HCMV inh = human cytomegalovirus inhibition. HFF cells, HCMV-luciferase reporter, 72 h; active compounds read low. activity change, negative = inhibition, % at 57.5 µM. hit rate 4.5% among 410,000. AID 1259415; in the data active = activity change below about -60%; inconclusive = no clear call, values can overlap the other calls; inactive = above about -39%
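After 16 h attachment at 37C, HFF cells received test compound and HCMV-luciferase (1 PFU/cell); reporter luminescence read 72 h later, data normalized against buffer-only and known inhibitor Salinomycin.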
Pf growth 96h = P. falciparum growth inhibition at 96 hour, primary screen for plastid delayed-death inhibitors. hit rate 6.9% among 320,000. AID 504834. P. falciparum luciferase reporter growth, 96 h. Potency, µM (top dose mostly 28.7 µM), most hits filed as inhibitors
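Infected RBCs, 2% Hct / 0.05% parasitemia final; luciferase-reporter P. falciparum; cpd 96 h, 37 C, 5% CO2; luciferase detection reagent; luminescence.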
A number is an active result; - = inactive; ? = inconclusive; . = no result shown; [ ] = dose if it differs, or a comment. Only some compounds are listed: those with a hit (about 14% of all), similar ones and a draw of the others. Unless noted, calls follow the shape of the dose curve; as a rule, active = well fitted inhibition curve with a large enough effect; inconclusive = small, poorly fitted or top-dose-only effect, or another doubt; inactive = no such curve, though single readings can be large or run the other way.

SMILES	Marburg entry inh	HCV inhibitor	Pf growth 48h	LASV entry inh	HCMV inh	Pf growth 96h
Cc1cc(/C=C(\C#N)C(=O)NCC2CCCO2)c(C)n1-c1ccc(Cl)cc1 (stereo not drawn)	?	?	10µM	?	-	10µM
COc1cccc(NC(=O)C(=O)c2cn(CC(=O)N3CCCC3)c3ccccc23)c1	.	?	-	.	-	10µM
Cc1nnc(NC(=O)C2COc3ccccc3O2)s1 (stereo not drawn)	-	-	-	?	-	.
COc1ccc(OC)c(Nc2nc(-c3sc(NC(=O)C(C)(C)C)nc3C)cs2)c1	.	?	9.3µM	.	?	3.3µM
COc1ccc(OC)c(-n2c(SCC(=O)N3CCc4ccccc43)nc3c(c2=O)SCC3)c1	.	-	?	.	.	2.33µM
CCc1nc(NCc2ccccc2)c(C#N)c2c1CCCC2	.	-	10µM	.	?	?
Cc1cc(C(=O)CSc2nnc(-c3ccccc3)n2-c2ccccc2)c(C)n1-c1ncn[nH]1	-	-	.	-	-	?
Cc1ccc(C(=O)Nc2cccc3[nH]c(C(F)(F)F)nc23)cc1	?	?	-	?	-96	-
O=C(Nc1nc2c(s1)CCCC2)C1COc2ccccc2O1 (stereo not drawn)	?	?	-	5.8µM	-	?
Clc1cccc(CNc2ccn3nc(-c4ccccc4Cl)cc3n2)c1	.	.	.	.	-	.
Cc1cc(SCC(=O)c2ccc3c(c2)OCO3)nc2ccccc12	-	?	.	-	-	?
Cc1cc(C)cc(NC(=S)Nc2cccc3cnccc23)c1	-	-	2.08µM	-	-	?
CC[n+]1c(/C=C/N(C)c2ccccc2)oc2ccc(F)cc21	?	?	2.9µM	?	-85	?
COC(=O)C1C(=O)C(C(=O)/C=C/c2ccccc2)C(=O)CC1(C)C (stereo not drawn)	-	-	?	-	-82	-
CCOc1ccc(-c2nc3c(c(SCC(=O)N4CCCCC4)n2)Cc2cccc(OC)c2O3)cc1	-	.	.	-	-	.
CCOC(=O)N1CCN(S(=O)(=O)c2cc(OCC(=O)NC3CCCCC3)c(C)cc2Cl)CC1	?	-	.	-	-70	0.66µM
Cc1ccccc1OCC(=O)Nc1nnc(-c2ccncc2)s1	-	-	-	-	-93	15µM
Nc1ccc(-c2nc3ccccc3s2)cn1	?	25.1µM	-	.	-	-
COC(=O)c1sc(NC(=O)c2cc(-c3ccccc3)nc3ccccc23)c(C#N)c1C	?	11.2µM	-	?	-97.5	-
CSc1ccccc1NC(=O)Cc1ccccc1	-	-	-	-	-	-
Cc1cc(C)n(-c2nc(Nc3ccccc3C)nc(-n3nc(C)cc3C)n2)n1	-	.	2.3µM	.	-97	1µM
Cc1ccc(N2CCn3c2nc2c3c(=O)n(C/C=C/c3ccccc3)c(=O)n2C)cc1C	.	.	.	-	-	.
CC[C@@H](C)[C@@H](C(=O)N1CCN(C(=O)OC(C)(C)C)CC1)n1cc(CCCN=C(NC(=O)OC(C)(C)C)NC(=O)OC(C)(C)C)nn1	.	-	?	.	-	?
Cc1cc(NC(=O)c2cccc(S(=O)(=O)N3CCCCCC3)c2)n(-c2ccccn2)n1	-	-	-	-	-	-
Cc1ccc(CN2CCN(Cc3cnc(C)[nH]3)CC2CCO)cc1 (stereo not drawn)	-	-	-	-	-	11.7µM
SMILES	Marburg entry inh	HCV inhibitor	Pf growth 48h	LASV entry inh	HCMV inh	Pf growth 96h
O=c1c2cnn(-c3ccccc3)c2ncn1Cc1cccnc1	-	-	-	-	-	?
Cc1ccccc1-c1noc(-c2ccc(Cl)cc2)n1	?	-	-	-	-	?
Cc1cc(NC(=O)Nc2nnc(N3CCCCC3)s2)ccc1Br	?	.	.	-	-	.
Cc1cc(C)nc(-n2nc(C)cc2Nc2ccccc2)n1	?	10µM	8.28µM	-	-66.5	.
Cc1cc(C)n2nc(SCC(=O)N(CC(C)C)c3c(N)n(CC(C)C)c(=O)[nH]c3=O)nc2n1	?	-	-	-	-	-
CCC(C)c1ccc(S(=O)(=O)N2CCN(C(C)C(=O)NC3CCCC3)CC2)cc1 (stereo not drawn)	-	?	?	2.82µM	?	?
COc1ccc(C(=O)NC2CCCc3c2cnn3-c2cccc(C)c2C)o1 (stereo not drawn)	.	?	?	.	-93	-
O=C(CCCn1c(=O)[nH]c2ccccc2c1=O)NCCSCc1ccccc1	-	-	?	-	-	-
COCCN1C[C@@H](CO)O[C@@H](n2cnc3c(NCc4ccc(F)cc4)ncnc32)C1	.	.	.	.	-	.
COc1ccc2c(c1)[C@@H](NS(C)(=O)=O)[C@H](C)[C@@H](c1ccccc1)N2C(=O)Nc1ccc(C(F)(F)F)cc1	.	.	.	.	-	.
CCOc1ccc(-c2nc(SCC(=O)c3ccccc3)n[nH]2)cc1	-	.	.	?	-	.
COC(=O)c1ccc(NC(=O)CN2CCOCC2)cc1	-	-	-	-	-	-
COc1ccc(-c2cc(C(F)(F)F)nc(N3CCN(C)CC3)n2)cc1OC	12µM	?	?	-	-	5.2µM
COC(=O)[C@]1(CC(C)C)N[C@H](c2ccc(-c3ccc(F)cc3)c(OC)c2)[C@@H]2C(=O)N(C)C(=O)[C@@H]21	.	?	7.4µM	.	-	1.9µM
COc1cc(C(=O)Nc2ccccc2OCc2cc(=O)n3c(C)csc3n2)cc(OC)c1OC	-	.	.	-	-	.
CCOc1ccc(NC(=O)COc2ccc(C(=O)NCCc3ccccc3)cc2)cc1	-	-	-	?	-81	-
COc1ccc(C2CC(=O)c3cnc(NC(=O)c4cccc(OC)c4)nc3C2)cc1 (stereo not drawn)	-	?	?	-	-	?
NS(=O)(=O)c1ccc(NC(=O)c2cc(-c3cc(Cl)ccc3O)n[nH]2)cc1	?	-	?	?	?	?
Cc1ccc(OCc2occc2C(=O)O)cc1	.	-	.	.	-	.
Cc1cnc(-c2nc3ccccc3n2C(C(=O)Nc2c(C)cccc2C)C2CC2)cn1 (stereo not drawn)	.	.	.	.	-	.
O=C(CCc1nnc(CCCCc2ccccc2)o1)NC1CCCC1	-	?	-	-	-	-
Cc1ccccc1NC1=NC(=S)N(c2ccccc2)C12CCCCC2	?	-	?	-	-	10µM
Cc1ccc(C(=O)n2c(N)nc3ccccc32)cc1	7.9µM	-	-	?	?	-
CCOc1ccccc1CN(CCc1ccc2c(c1)OCO2)Cc1ccccn1	-	-	.	-	-	.
C/C(=N/O)C(=O)NCCCNCCCN(C)C	-	.	.	.	.	.
SMILES	Marburg entry inh	HCV inhibitor	Pf growth 48h	LASV entry inh	HCMV inh	Pf growth 96h
CCNC(=O)NCCNC(=O)c1cc(OCC(F)(F)F)ccc1OCC(F)(F)F	-	-	2.94µM	-	-	-
CCOC(=O)n1c(=O)n(C)c2ccc(Cl)cc21	-	3.2µM	-	-	-	-
C/C(=N\NC(=O)c1n[nH]c2c1CCC2)c1cccs1	-	-	?	-	-91.0	-
c1ccc(-c2nnc3ccc(N4CCCC4)nn23)cc1	.	?	-	.	-	1.04µM
O=c1c(S(=O)(=O)c2cccc(Cl)c2)cn(Cc2ccccc2)c2cc(N3CCOCC3)c(F)cc12	.	.	.	-	-	.
CCOc1cc(/C=C/c2ccc3cccc([N+](=O)[O-])c3n2)ccc1O	?	?	-	?	-99.3	-
